Laboratory results taken from the supplement of paper PMC6555819.

How the values were obtained:
Assay in all cases: PBM binding z-score (relative to random genomic background probes); higher = stronger binding; sequences stand for … in GC…GCGATTGACAGCGTAGAATGAAGG
[1] = system: RARb homodimer (NR concentration 270 nM)
Outline: (§1)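 Ligand-free nuclear receptor dimers were applied to custom Agilent 4×180K protein-binding microarrays whose double-stranded probes carried direct-repeat seeds, single-nucleotide variants, half-site ablations and random human genomic background sequences in 34-nt variable regions. Incubation lasted 1 h. Binding z-scores were computed against the random background probes from regression-normalized fluorescence.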

[2] = system: RARg:RXRa (NR concentration 270 nM, RXRa partner concentration 90 nM)
Outline: as §1

[3] = system: RARg homodimer (NR concentration 270 nM)
Outline: as §1

[4] = system: RXRa DBDmut IVT, anti-RXR (DBD mutation: RXRa K156A/R161A, NR concentration 90 nM)
Outline: as §1

[5] = system: RXRa homodimer (NR concentration 180 nM)
Outline: as §1

[6] = system: THRa:RXRa (NR concentration 90 nM, RXRa partner concentration 90 nM)
Outline: as §1

[7] = system: THRa homodimer (NR concentration 90 nM)
Outline: as §1

[8] = system: VDR:RXRa (NR concentration 270 nM, RXRa partner concentration 90 nM)
Outline: as §1

[9] = system: VDR homodimer (NR concentration 270 nM)
Outline: as §1

Sequence | PBM binding z-score [1] | PBM binding z-score [2] | PBM binding z-score [3] | PBM binding z-score [4] | PBM binding z-score [5] | PBM binding z-score [6] | PBM binding z-score [7] | PBM binding z-score [8] | PBM binding z-score [9]
CCTGCTAGGTCGTGGTCAGCTAATCTACAGTATG | 1.21 | 0.958 | 1.4 | 0.759 | 0.607 | 0.876 | 0.18 | -0.0552 | -0.0912
CCGAGTAGGTTATGGGGCATTCCGGCAACGGTGA | 1 | 0.266 | 0.307 | -0.402 | 0.465 | 0.0973 | 0.142 | -0.216 | 0.147
GTACCAAGGTGAATAGGGCGTTGATGAGTAGGCG | 1.21 | 1.13 | 0.952 | -0.247 | 0.599 | 1.36 | 0.767 | -0.176 | 0.221
ATCTCTAGGTAAAAGTTCAGTGTATCCCGAGGAT | 2.33 | 1.84 | 2.05 | 1.12 | 1.49 | 1.43 | 0.678 | 1.56 | 2.3
GATATAGGGTCAAGGCCAGAGTACGCGTATTGAT | 3.71 | 5.6 | 5.13 | 2.83 | 5.81 | 3.96 | 2.03 | 4.5 | 2.59
GCTTGTCGATCAAGGTTAAGAAAGACTAAGCTAA | 0.0989 | 0.457 | 0.385 | -0.057 | 0.794 | 1.68 | -0.268 | -0.0633 | -0.484
TAGCCTCGGTCAGATCGGGCCAGTATACGCTATA | 0.82 | 0.738 | 1.98 | -1.02 | -0.0826 | 2.41 | -1.11 | -0.637 | -1.63
GCTATTAGTTGAAAGGGCAACCGTATGATTCTCG | 2.21 | 1.41 | 1.14 | 1.01 | 1.43 | 0.799 | -0.237 | 0.653 | 0.306
CGAACTAGGTCAGAACGGGACAGTGAAGGATGAT | 1.83 | 2.2 | 2.96 | 0.435 | 1.15 | 2.84 | -0.119 | 0.281 | -0.321
CTCGAAAGGTCGGTTGAGGTGATTATACGGATAA | 2 | 2.51 | 2.53 | 0.846 | 2.12 | 4.96 | 1.15 | 3.1 | 0.404
CCTAGTTGGTCAGGAGGTCACACATCGGATATGA | 4.48 | 4.62 | 4.11 | 0.662 | 4.21 | 3.39 | 2.2 | 3.76 | 2.7
ACAGACAGGTGATGAAGGTAACTCATGCTATCAT | 0.0338 | 0.394 | 0.615 | -0.0265 | 0.382 | 0.149 | -0.485 | 0.111 | -0.456
TCATATAGGTAATACAGGTGAAAGGCGGCATCTA | 0.722 | 0.622 | 0.526 | 1.84 | 1.32 | 0.852 | 0.543 | 1.17 | 0.774
CTCGAAAGGTCGGTAGAGGTGAGTATACGGATAA | 2.52 | 2.89 | 2.98 | 0.197 | 2.49 | 4.38 | -0.139 | 2.05 | 0.0872
CGAACTAGGTCAAGGACAGGGAATCTCCGCACGC | 3.19 | 4.09 | 5.13 | 1.35 | 2.84 | 3.13 | 2.25 | 1.09 | 0.294
CTACCAAGGTGAACAAGGGCGTTGATTACTATTC | 1.26 | 1 | 0.99 | 0.764 | 0.725 | 2.13 | 0.707 | 4.73 | 0.903
CGTCCAAGGTCGTAGGAGGTCAGTGAAGACAGAT | 4.07 | 4.63 | 4.14 | 2.43 | 4.36 | 4.89 | 1.61 | 5.47 | 2.85
ATACCAAGGTGATCGTGAGGTCGGTGATACTAAC | 1.4 | 1.58 | 0.586 | -0.0984 | 0.701 | 2.63 | 1.81 | 0.863 | 0.911
AGAATGAGGTTACCAAAGATCAGAGAAACGCTTG | 0.638 | 2.17 | 1.6 | 1.04 | 2.47 | 2.64 | 0.519 | 1.36 | 0.185
CCTACTGGGCCACCAGGTCATTGATATCAACGTT | 2.62 | 2.19 | 2 | -0.211 | 1.43 | 2.94 | 2.63 | 1.97 | 1.77
CCTGACAGGTGAAAGGTAACTCAGTCTGGTACGC | 0.705 | 1.41 | 0.684 | -0.145 | 1.95 | 0.905 | -0.332 | 0.319 | -0.107
CCTACTGGGCCACGACAGGTCATTGATTCAGTGA | 2.31 | 1.95 | 1.52 | -0.438 | 1.56 | 2.74 | 0.324 | 1.32 | 0.706
CAAACTAGGTCAGGAAAGGTCAAAGTCGAATGAC | 5.66 | 6.84 | 7.48 | 1.51 | 6.81 | 4.74 | 1.62 | 6.31 | 3.13
GGAACGAGGGCATTCGAGTTGATAGCGTGGCGAT | 0.509 | 0.892 | 1.16 | 3 | 0.583 | 3.13 | -0.46 | 3.59 | 3.6
ATCTATAGGTAAGACTCAGTTCAGTGAAGAACGC | 0.556 | 0.524 | 0.517 | 0.507 | 0.24 | 0.633 | 0.24 | 0.866 | 1.36
GCTAGCAGGCCATTTGGGCCACTCAATGACGGGC | -0.576 | -0.489 | 0.0153 | -0.353 | -0.706 | -0.537 | -1.01 |  | -0.669
